Drawing on PubChem BioAssay AID588519 (ICCB-Longwood Screening Facility, Harvard Medical School, 2011), this text covers % elongation and z-score for 41 molecules.

The target of the assay is Genome polyprotein (Poliovirus type 1 (strain Mahoney)) (UniProt P03300). Briefly: poliovirus RdRp elongation inhibitors, primary screen, biochemical, fluorescence polarization, total intensity (AID 588519). On z-score: compound at 16.7 µg/mL. The note with it: poliovirus polymerase elongation, stronger effect = lower value; for % elongation: compound at 16.7 µg/mL; for z-score: measured here: FP z-score. For orientation: Fluorescence polarisation rises when a labelled molecule tumbles more slowly, as on binding a larger partner.

The mark [1] stands for this setting: measured here: total intensity read-out.

The campaign covered roughly 150,000 compounds. About 1,000 (0.67%) were called active. No stated cut-off is given here; in the data, active means % elongation below about 90%; inactive means the rest, inconclusive results apart. The list comes from a sample in which actives are over-represented; it also holds similar structures and randomly drawn compounds.

Genome polyprotein (Poliovirus type 1 (strain Mahoney)), sequence (P03300 1749-2209 limits assumed): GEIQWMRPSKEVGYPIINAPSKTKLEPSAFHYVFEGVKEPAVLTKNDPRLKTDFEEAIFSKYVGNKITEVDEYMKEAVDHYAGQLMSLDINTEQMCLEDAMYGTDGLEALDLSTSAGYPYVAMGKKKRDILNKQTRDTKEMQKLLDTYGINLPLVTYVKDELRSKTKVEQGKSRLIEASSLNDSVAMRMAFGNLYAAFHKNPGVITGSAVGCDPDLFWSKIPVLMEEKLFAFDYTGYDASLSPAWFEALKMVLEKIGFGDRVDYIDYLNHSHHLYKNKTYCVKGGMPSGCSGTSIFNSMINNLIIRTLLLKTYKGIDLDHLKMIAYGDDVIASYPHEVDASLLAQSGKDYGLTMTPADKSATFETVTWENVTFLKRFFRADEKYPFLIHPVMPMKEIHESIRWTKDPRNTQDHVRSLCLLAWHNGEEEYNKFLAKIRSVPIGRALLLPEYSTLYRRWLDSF

For the molecule `CCC(c1nnc(SCc2nc3sc4c(c3c(=O)[nH]2)CCC4)n1Cc1ccccc1)N(C)C` (stereo not drawn), the % elongation is 114% (inactive) and the z-score is 2. Also, the % elongation under setting [1] came to 106%.
`Clc1nc(Nc2ccccc2)sc1/C=N/N1CCOCC1`: the % elongation was 149% (inactive) and the z-score was 5.6. Besides, under setting [1], the % elongation was 195%.
For `CC(C)c1n[nH]c(=S)n1N` the same measures were 62% (active), -2.9 and 68%.
The matching figures for `O=c1c(C=Nc2cc(Cl)ccc2O)c(O)n(C2CCCCC2)c(=O)n1C1CCCCC1`: 100% (inactive), 0 and 100%.
The matching figures for `CCOc1ccc(N2CC(c3nc4ccccc4n3CCOc3ccc(OC)cc3)CC2=O)cc1` (stereo not drawn): 111% (inactive), 0.9 and 107%.
For `CS(=O)(=O)c1nc2ccccc2[nH]1`, the % elongation is 104% (inactive) and the z-score is 0.4. Further, the % elongation under setting [1] was found to be 107%.
For `COc1ccc(OCCOc2ccccc2F)cc1` the same measures were 104% (inactive), 1.2 and 102%.
For the molecule `Cc1cc(C(=O)COc2ccc(-n3ccnc3)cc2)c(C)n1-c1ccc2c(c1)OCO2`, the % elongation is 103% (inactive) and the z-score was found to be 0.1. In addition, under setting [1], the % elongation came to 107%.
The matching figures for `C=C(C)CNC(=S)NN`: 83% (active), -1.3 and 86%.
Consider `CN(C)/C=C1/C(=O)Nc2ccccc21`, for which the % elongation is 98% (inactive) and the z-score was -0.1. Moreover, the % elongation under setting [1] stood at 103%.
For `OC(c1nc2ccccc2[nH]1)C(O)C(O)C(O)c1nc2ccccc2[nH]1` (stereo not drawn) the same measures were 99% (inactive), -0.6 and 104%.
For `CCC(=O)c1ccc(OCC(=O)NC2CCCCC2C)cc1` (stereo not drawn) the same measures were 101% (inactive), -0.4 and 93%.
For `CCCCN(C)C(=O)C1CCN(c2nn3cc(-c4ccc(OC)cc4)nc3s2)CC1` the same measures were 104% (inactive), 0.4 and 105%.
For the molecule `CCOC(=O)C1(C(=O)OCC)C(c2ccccc2)CC(=O)CC1c1ccccc1` (stereo not drawn), the % elongation was 99% (inactive) and the z-score is -0.3. Also, the % elongation under setting [1] was 96%.
For `COc1ccc2c(c1)Cc1sc(NC(=O)c3ccccc3Br)nc1-2` the same measures were 59% (active), -7.3 and 63%.
For `CNC(=O)C1Cc2cc(S(=O)(=O)N3CCCC3)ccc2N1C(C)=O` (stereo not drawn) the same measures were 99% (inactive), -1.3 and 103%.
Turning to `O=C(CSc1nnnn1-c1ccccc1)NCCC12CC3CC(CC(C3)C1)C2`, the % elongation was 102% (inactive) and the z-score is -0.1. Besides, the % elongation under setting [1] stood at 107%.
For `CCOC(=O)c1c(N)sc2c1CC(C)(C)OC2` the same measures were 103% (inactive), 0.4 and 106%.
The matching figures for `Cc1ccc(NC2=C/C(=N/S(=O)(=O)c3ccc(F)cc3)c3ccccc3C2=O)cc1C`: 102% (inactive), 0.1 and 106%.
For `CCn1c(SCc2cc(=O)oc3cc(NC(C)=O)ccc23)nnc1-c1ccccc1`, the % elongation was 100% (inactive) and the z-score stood at -0.5. For the same molecule, the % elongation under setting [1] was 111%.
As to `CC(C)Sc1n[nH]c(=S)n1N`, the % elongation is 83% (active) and the z-score was -1.9. For the same molecule, the % elongation under setting [1] amounted to 88%.
For `COCCNC(=O)N1c2ccccc2Sc2ccccc21` the same measures were 103% (inactive), 0.4 and 100%.
The matching figures for `COc1ccccc1Cn1cccc1C1=NC(C(C)C)CO1` (stereo not drawn): 101% (inactive), 0.2 and 103%.
For `CN(Cc1ccccc1)C(=O)Cn1cnc(S(=O)(=O)N2CCCC2)c1` the same measures were 103% (inactive), 1 and 101%.
Regarding `CCc1cc(=O)oc2c(C)c3c(cc12)CN(Cc1ccccc1)CO3`, the % elongation is 100% (inactive) and the z-score was -0.7. The % elongation under setting [1] was 104%.
Take `CCSc1nnc(NC(=O)c2ccc(C)c(S(=O)(=O)N(CC)CC)c2)s1`: the % elongation is 100% (inactive) and the z-score was -0.5. Moreover, under setting [1], the % elongation came to 98%.
For the molecule `COc1ccc(Cc2nnc(SCC(=O)Nc3ccc(S(=O)(=O)N4CCCCCC4)cc3)o2)cc1`, the % elongation is 104% (inactive) and the z-score is 0.4. Under setting [1], the % elongation was 102%.
The matching figures for `Cc1cc(/C=C/C(=O)N2CCCC2c2cccs2)c(C)n1Cc1ccco1` (stereo not drawn): 104% (inactive), 0.6 and 98%.
For `O=C(CCc1nc(CN2CCN(S(=O)(=O)c3ccc(F)cc3)CC2)no1)N1CCCCC1` the same measures were 109% (inactive), 0.3 and 112%.
Regarding `COC(=O)c1sc(C)cc1OC(=O)c1ccc(OC)cc1`, the % elongation is 99% (inactive) and the z-score was -0.2. For the same molecule, under setting [1], the % elongation was found to be 100%.
The matching figures for `CCCc1nc2c3ccccc3ncn2n1`: 105% (inactive), 0.4 and 113%.
For `CCOc1ccc(NC(=O)c2c(NC(=O)Cc3ccccc3)sc3c2CCCCC3)cc1` the same measures were 75% (active), -5 and 78%.
For `CCCCOC(=O)Nc1nccs1` the same measures were 100% (inactive), -0.4 and 99%.
For `CS(=O)(=O)C1=NSC2=NC(=O)/C(=C\c3ccco3)C(=N)N21`, the % elongation is 66% (active) and the z-score was -10.9. For the same molecule, the % elongation under setting [1] came out at 23%.
For `COC(=O)C(Cc1ccccc1)NC(=O)c1n[nH]c(=O)c2ccccc12` (stereo not drawn) the same measures were 101% (inactive), -0.2 and 100%.
For `O=C(NC1CCCCC1)c1ccc(-n2ccc3ccccc32)s1` the same measures were 100% (inactive), -0.2 and 101%.
The matching figures for `Cc1ccc(NC(=S)Nc2ccc(C)cc2)cc1`: 76% (active), -4.1 and 82%.
For the molecule `O=C(CN1C(=O)c2ccccc2C1=O)NN1C(=O)CSC1=S`, the % elongation is 97% (inactive) and the z-score is -0.8. The % elongation under setting [1] worked out at 106%.
For `O=C1CCC(=O)N1OCC1CCCN2CCCCC12` (stereo not drawn) the same measures were 104% (inactive), 0.1 and 108%.
For `Nc1[nH]c(=S)sc1C(=O)Nc1nccs1` the same measures were 70% (active), -3.3 and 75%.
The matching figures for `O=C1Nc2ccccc2N(c2ccccc2)N1`: 101% (inactive), 0.4 and 105%.
